Measurements: PubChem BioAssay AID1159580 (chemical genetic matrix, 2015)
“And” between values parts separate entries of the source, which are not always exact repeats. Equal entries are not always repeated. The campaign covered roughly 5,500 compounds. About 2,000 (36%) were called active. Another 18% or so got no clear call; they are omitted. Cut-off read from the data, not from the text of the source: active = normalized growth mostly below about 0.91 (no sharp cut-off); inconclusive = no clear call, values can overlap the other calls; inactive = mostly above about 0.92. The list shows a part of the results.

Test: chemical genetic growth profiling, strain panel (AID 1159580);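 note: tested at 20 µM; growth read once vehicle control cultures reached saturation at 30 °C; 1 = growth at the plate median or of vehicle wells; lower values mean less growth of the strain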
Conditions: S. cerevisiae deletion strains, growth OD

COc1ccc(-c2coc3c(O)c(OC)ccc3c2=O)cc1
normalized growth (locus YAL021C, strain ccr4, stronger effect = lower value): 0.907 (inactive)
normalized growth (locus YAL026C, strain drs2, stronger effect = lower value): 0.944 (inactive)
normalized growth (locus YAL030W, strain snc1, stronger effect = lower value): 0.966 (inactive)
normalized growth (locus YBL061C, strain skt5, stronger effect = lower value): 0.983 (inactive)
normalized growth (locus YBR009C, strain hhf1, stronger effect = lower value): 0.887 (active)
normalized growth (locus YBR021W, strain FUR4, stronger effect = lower value): 0.818 (active)
normalized growth (locus YBR023C, strain chs3, stronger effect = lower value): 0.887 (active)
normalized growth (locus YBR171W, strain sec66, stronger effect = lower value): 0.957 (inactive)
normalized growth (locus YBR229C, strain ROT2, stronger effect = lower value): 0.905 (active)
normalized growth (locus YBR231C, strain swc5, stronger effect = lower value): 0.893 (active)
normalized growth (locus YBR279W, strain paf1, stronger effect = lower value): 0.977 (inactive)
normalized growth (locus YCL011C, strain gbp2, stronger effect = lower value): 0.927 (inactive)
normalized growth (locus YCL016C, strain dcc1, stronger effect = lower value): 0.877 (active)
normalized growth (locus YCL029C, strain bik1, stronger effect = lower value): 0.914 (inactive)
normalized growth (locus YCL069W, strain vba3, stronger effect = lower value): 0.945 (inactive)
normalized growth (locus YCR088W, strain abp1, stronger effect = lower value): 0.973 (inactive)
normalized growth (locus YDL005C, strain med2, stronger effect = lower value): 1.01 (inactive)
normalized growth (locus YDL035C, strain GPR1, stronger effect = lower value): 0.874 (inactive)
normalized growth (locus YDL040C, strain nat1, stronger effect = lower value): 0.987 (inactive)
normalized growth (locus YDL074C, strain BRE1, stronger effect = lower value): 0.786 (inactive)
normalized growth (locus YDL101C, strain DUN1, stronger effect = lower value): 0.932 (inactive)
normalized growth (locus YDL185W, strain tfp1, stronger effect = lower value): 0.888 (active)
normalized growth (locus YDL192W, strain arf1, stronger effect = lower value): 0.837 (active)
normalized growth (locus YDR001C, strain nth1, stronger effect = lower value): 1 (inactive)
normalized growth (locus YDR069C, strain doa4, stronger effect = lower value): 1 (inactive)
normalized growth (locus YDR101C, strain arx1, stronger effect = lower value): 0.863 (active)
normalized growth (locus YDR137W, strain rgp1, stronger effect = lower value): 0.696 (active)
normalized growth (locus YDR159W, strain sac3, stronger effect = lower value): 0.797 (active)
normalized growth (locus YDR162C, strain NBP2, stronger effect = lower value): 0.755 (active)
normalized growth (locus YDR195W, strain ref2): 1.01 (inactive)
normalized growth (locus YDR297W, strain sur2, stronger effect = lower value): 0.967 (inactive)
normalized growth (locus YDR318W, strain mcm21, stronger effect = lower value): 0.871 (active)
normalized growth (locus YDR334W, strain swr1, stronger effect = lower value): 0.96 (inactive)
normalized growth (locus YDR335W, strain msn5, stronger effect = lower value): 0.93 (inactive)
normalized growth (locus YDR388W, stronger effect = lower value): 0.944 (inactive)
normalized growth (locus YDR392W, strain spt3, stronger effect = lower value): 0.383 (active)
normalized growth (locus YDR502C, strain sam2, stronger effect = lower value): 0.936 (inactive)
normalized growth (locus YEL003W, strain gim4, stronger effect = lower value): 0.944 (inactive)
normalized growth (locus YEL037C, strain rad23, stronger effect = lower value): 0.959 (inactive)
normalized growth (locus YEL061C, strain CIN8 (second series), stronger effect = lower value): 0.963 (inactive)
normalized growth (locus YEL061C, strain CIN8, stronger effect = lower value): 0.931 (inactive)
normalized growth (locus YER015W, strain faa2, stronger effect = lower value): 0.939 (inactive)
normalized growth (locus YER016W, strain bim1, stronger effect = lower value): 0.966 (inactive)
normalized growth (locus YER110C, stronger effect = lower value): 0.904 (inactive)
normalized growth (locus YER111C, strain swi4, stronger effect = lower value): 0.993 (inactive)
normalized growth (locus YER155C, strain BEM2 (second series), stronger effect = lower value): 0.54 (active)
normalized growth (locus YER155C, strain BEM2, stronger effect = lower value): 0.942 (inactive)
normalized growth (locus YER167W, strain BCK2, stronger effect = lower value): 0.87 (active)
normalized growth (locus YFR010W, strain ubp6, stronger effect = lower value): 1 (inactive)
normalized growth (locus YGL078C, strain dbp3, stronger effect = lower value): 0.959 (inactive)
normalized growth (locus YGL086W, strain mad1, stronger effect = lower value): 0.862 (active)
normalized growth (locus YGL167C, strain pmr1, stronger effect = lower value): 0.976 (inactive)
normalized growth (locus YGL173C, strain kem1, stronger effect = lower value): 0.97 (inactive)
normalized growth (locus YGL227W, strain vid30, stronger effect = lower value): 0.983 (inactive)
normalized growth (locus YGL240W, strain doc1, stronger effect = lower value): 0.851 (active)
normalized growth (locus YGL248W, strain PDE1, stronger effect = lower value): 0.906 (inactive)
normalized growth (locus YGL253W, strain hxk2, stronger effect = lower value): 0.954 (inactive)
normalized growth (locus YGR135W, strain pre9, stronger effect = lower value): 0.916 (inactive)
normalized growth (locus YGR252W, strain gcn5, stronger effect = lower value): 0.781 (inactive)
normalized growth (locus YHR013C, strain ard1, stronger effect = lower value): 0.966 (inactive)
normalized growth (locus YHR027C, strain rpn1, stronger effect = lower value): 0.98 (inactive)
normalized growth (locus YHR030C, strain SLT2, stronger effect = lower value): 0.943 (inactive) and 1.02 (inactive)
normalized growth (locus YHR079C, strain IRE1 (second series), stronger effect = lower value): 0.955 (inactive)
normalized growth (locus YHR079C, strain IRE1, stronger effect = lower value): 1.01 (inactive)
normalized growth (locus YHR094C, strain hxt1, stronger effect = lower value): 0.941 (inactive)
normalized growth (locus YHR129C, strain ARP1, stronger effect = lower value): 0.907 (active)
normalized growth (locus YHR142W, strain chs7, stronger effect = lower value): 0.832 (active)
normalized growth (locus YHR200W, strain rpn10, stronger effect = lower value): 0.902 (active)
normalized growth (locus YIL066C, strain RNR3, stronger effect = lower value): 0.757 (active)
normalized growth (locus YIL073C, strain SPO22, stronger effect = lower value): 0.824 (inactive)
normalized growth (locus YIL125W, strain kgd1, stronger effect = lower value): 0.948 (inactive)
normalized growth (locus YIR030C, strain dcg1, stronger effect = lower value): 0.944 (inactive)
normalized growth (locus YJL092W, strain hpr5, stronger effect = lower value): 0.982 (inactive)
normalized growth (locus YJL095W, strain BCK1 (second series), stronger effect = lower value): 0.959 (inactive)
normalized growth (locus YJL095W, strain BCK1, stronger effect = lower value): 0.757 (active) and 1 (inactive)
normalized growth (locus YJL115W, strain asf1, stronger effect = lower value): 0.943 (inactive)
normalized growth (locus YJL129C, strain trk1, stronger effect = lower value): 0.731 (active)
normalized growth (locus YJL134W, strain LCB3, stronger effect = lower value): 0.937 (inactive)
normalized growth (locus YJL154C, strain vps35, stronger effect = lower value): 0.974 (inactive)
normalized growth (locus YJL164C, strain tpk1, stronger effect = lower value): 0.941 (inactive)
normalized growth (locus YJL166W, strain qcr8, stronger effect = lower value): 0.828 (active)
normalized growth (locus YJL168C, strain set2, stronger effect = lower value): 0.954 (inactive)
normalized growth (locus YJL187C, strain SWE1 (second series), stronger effect = lower value): 0.904 (inactive)
normalized growth (locus YJR066W, strain TOR1, stronger effect = lower value): 0.959 (inactive)
